Data on 5 compounds can be found in PubChem BioAssay AID2284353 (EPA ToxCast).

The AC50 is the concentration giving half of the maximal activity seen.

Results filed as inconclusive are left out. The source made the active and inactive calls. The calls were made as follows: active = hit-call score of the fitted dose curve at least 0.9, where 1 is the maximum; inconclusive = response in the unintended direction; inactive = score below 0.9.

In this assay the test system is Japanese medaka Peroxisome Proliferator-activated Receptor gamma (PPARg), gene 100304459. Briefly: ATG_jmPPARg_EcoTox2: Attagene TRANS-FACTORIAL EcoTox-2 HepG2 Assay for Japanese medaka Peroxisome Proliferator-activated Receptor gamma (PPARg). The protocol:
ATG_EcoTox2 is a cell-based, multiplexed assay created by modifying the existing Attagene TRANS-FACTORIAL system to include a panel of nuclear receptors from some or all the following species: human (Homo sapiens), african clawed frog (Xenopus laevis), rainbow trout (Oncorhynchus mykiss), japanese medaka (Oryzias latipes), and zebrafish (Danio rerio). The ECOTOX2-FACTORIAL format uses HepG2, a human liver cell line, with measurements taken at 24 hours after chemical dosing in a 24-well plate. ATG_jmPPARg_EcoTox2 is one of 29 assay components calculated in the ATG_EcoTox2 assay. It is designed to make measurements of mRNA induction, a form of inducible reporter, as detected with fluorescence intensity signals by Reverse transcription polymerase chain reaction (RT-PCR) and Capillary electrophoresis technology.The assay endpoint ATG_jmPPARg_EcoTox2 was analyzed in the positive analysis fitting direction relative to DMSO as the negative control and baseline of activity. Using a type of inducible reporter, measures of mRNA for gain-of-signal activity can be used to understand the reporter gene at the transcription factor-level as they relate to the gene PPARg. Furthermore, this assay endpoint can be referred to as a primary readout, because this assay has produced multiple assay endpoints where this one serves a reporter gene function. To generalize the intended target to other relatable targets, this assay endpoint is annotated to the nuclear receptor intended target family, where the subfamily is non-steroidal.
Human liver HepG2 cells are transiently transfected with multiple reporter transcription units (MRTUs) in 6-well plates using FuGene 6 reagent (Roche; 3 ml FuGene/1 mg DNA). The MRTU constructs are regulated by a cis-regulating element (promoter). Each RTU expresses a GAL4-UAS that regulates the transcription of a nearby target reporter gene sequence. A major difference between the CIS and TRANS system is that in CIS activities of endogenous TFs are measured, whereas the TRANS assay evaluates changes in activities of exogenous, chimeric NR-Gal4 proteins. […] At the end of 24 hour incubation, total RNA was isolated using TriZol reagent (Invitrogen). The isolated RNA is then reverse-transcribed using oligo(dT) primer and Mo-MLV reverse transcriptase (Invitrogen) with DNAse I (Ambion) treatment for 30 min. The one-tenth of the produced cDNA was amplified by PCR using Taq DNA polymerase (Invitrogen) and two reporter sequence-specific primers. The PCR products were fluorescently labeled by primer extension with 6-arboxyfluorescein (6-FAM) 5'-labeled reporter sequence-specific primer (2 min at 95 C, 20 s at 68 C and 10 min at 72 C) and these products were digested with 5U of HpaI (New England Biolabs) for 2h at 37 C. The fragments were purified using Qiaquick PCR columns (Qiagen), analyzed on an ABI 3130xL genetic analyzer (Applied Biosystems) with peak positions identified by using a set of X-rhodamine (ROX)-labeled MapMarker1000 molecular weight standards (BioVentures). The raw capillary electrophoresis data was processed using Attagraph software (Attagene).
`CCCCOCN(C(=O)CCl)c1c(CC)cccc1CC`: the AC50 is 4.6 µM (active).

`O=C(O)C(F)(F)C(F)(F)C(F)(F)C(F)(F)C(F)(F)C(F)(F)C(F)(F)F`: the AC50 was 75 µM (active).

For the compound `[Cl][Sn]([c]1ccccc1)([c]1ccccc1)[c]1ccccc1`, the AC50 is 0.382 µM (active).

Regarding `O=S(=O)(O)C(F)(F)C(F)(F)C(F)(F)C(F)(F)C(F)(F)C(F)(F)F`, the AC50 was 76.1 µM (active).

In the case of `O=P(Oc1ccccc1)(Oc1ccccc1)Oc1ccccc1`, the AC50 was 30.6 µM (active).
